# Laboratory results reported in ChEMBL document CHEMBL2218924, “A broad activity screen in support of a chemogenomic map for kinase signalling research and drug discovery” (Biochem J, 2013).
# Assays:
# [1] = biological target: Serine/threonine-protein kinase MRCK beta (Homo sapiens) (UniProt Q9Y5S2); settings: at 1 µM
# [2] = biological target: Serine/threonine-protein kinase MRCK beta (Homo sapiens) (UniProt Q9Y5S2); settings: at 10 µM
# [3] = biological target: Ribosomal protein S6 kinase alpha-5 (Homo sapiens) (UniProt O75582); settings: at 1 µM
# [4] = biological target: Ribosomal protein S6 kinase alpha-5 (Homo sapiens) (UniProt O75582); settings: at 10 µM
# [5] = biological target: Ribosomal protein S6 kinase alpha-4 (Homo sapiens) (UniProt O75676); settings: at 1 µM
# [6] = biological target: Ribosomal protein S6 kinase alpha-4 (Homo sapiens) (UniProt O75676); settings: at 10 µM
# [7] = biological target: SRSF protein kinase 3 (Homo sapiens) (UniProt Q9UPE1); settings: at 1 µM
# [8] = biological target: SRSF protein kinase 3 (Homo sapiens) (UniProt Q9UPE1); settings: at 10 µM
# [9] = biological target: T1, Serine/threonine-protein kinase 4 (Homo sapiens) (UniProt Q13043); settings: at 1 µM
# T1 sequence (whole entry): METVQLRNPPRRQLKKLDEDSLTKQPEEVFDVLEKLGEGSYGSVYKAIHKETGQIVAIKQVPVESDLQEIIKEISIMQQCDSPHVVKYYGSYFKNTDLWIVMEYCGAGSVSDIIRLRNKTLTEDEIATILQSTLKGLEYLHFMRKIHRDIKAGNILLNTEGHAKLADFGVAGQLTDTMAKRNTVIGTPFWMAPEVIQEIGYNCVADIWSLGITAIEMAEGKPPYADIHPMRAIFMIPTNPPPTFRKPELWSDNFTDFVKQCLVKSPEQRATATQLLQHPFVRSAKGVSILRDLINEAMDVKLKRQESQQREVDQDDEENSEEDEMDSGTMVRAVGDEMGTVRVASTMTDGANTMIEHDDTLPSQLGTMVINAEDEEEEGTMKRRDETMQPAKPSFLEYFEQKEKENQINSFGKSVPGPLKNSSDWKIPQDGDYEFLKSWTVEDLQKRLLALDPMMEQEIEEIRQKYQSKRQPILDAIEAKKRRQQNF
# [10] = biological target: T1, Serine/threonine-protein kinase 4 (Homo sapiens); settings: at 10 µM
# [11] = biological target: T2, Serine/threonine-protein kinase 3 (Homo sapiens) (UniProt Q13188); settings: at 1 µM
# T2 sequence (whole entry): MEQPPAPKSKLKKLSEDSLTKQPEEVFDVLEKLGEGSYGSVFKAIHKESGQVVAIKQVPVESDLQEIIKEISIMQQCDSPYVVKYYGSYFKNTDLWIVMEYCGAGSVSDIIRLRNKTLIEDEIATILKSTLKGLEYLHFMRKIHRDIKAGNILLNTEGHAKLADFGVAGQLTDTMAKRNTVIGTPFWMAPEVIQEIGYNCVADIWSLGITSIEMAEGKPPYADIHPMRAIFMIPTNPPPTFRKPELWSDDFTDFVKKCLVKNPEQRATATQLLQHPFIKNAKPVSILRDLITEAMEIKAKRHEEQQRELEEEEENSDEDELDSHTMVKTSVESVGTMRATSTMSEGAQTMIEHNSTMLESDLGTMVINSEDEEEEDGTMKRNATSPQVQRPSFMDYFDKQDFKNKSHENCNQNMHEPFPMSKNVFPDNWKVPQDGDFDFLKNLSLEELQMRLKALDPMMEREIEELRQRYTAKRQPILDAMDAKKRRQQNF
# [12] = biological target: T2, Serine/threonine-protein kinase 3 (Homo sapiens); settings: at 10 µM
# [13] = biological target: Serine/threonine-protein kinase 24 (Homo sapiens) (UniProt Q9Y6E0); settings: at 1 µM
# [14] = biological target: Serine/threonine-protein kinase 24 (Homo sapiens) (UniProt Q9Y6E0); settings: at 10 µM
# [15] = biological target: T3, Tyrosine-protein kinase Mer (Homo sapiens) (UniProt Q12866); settings: at 1 µM
# T3 sequence (whole entry): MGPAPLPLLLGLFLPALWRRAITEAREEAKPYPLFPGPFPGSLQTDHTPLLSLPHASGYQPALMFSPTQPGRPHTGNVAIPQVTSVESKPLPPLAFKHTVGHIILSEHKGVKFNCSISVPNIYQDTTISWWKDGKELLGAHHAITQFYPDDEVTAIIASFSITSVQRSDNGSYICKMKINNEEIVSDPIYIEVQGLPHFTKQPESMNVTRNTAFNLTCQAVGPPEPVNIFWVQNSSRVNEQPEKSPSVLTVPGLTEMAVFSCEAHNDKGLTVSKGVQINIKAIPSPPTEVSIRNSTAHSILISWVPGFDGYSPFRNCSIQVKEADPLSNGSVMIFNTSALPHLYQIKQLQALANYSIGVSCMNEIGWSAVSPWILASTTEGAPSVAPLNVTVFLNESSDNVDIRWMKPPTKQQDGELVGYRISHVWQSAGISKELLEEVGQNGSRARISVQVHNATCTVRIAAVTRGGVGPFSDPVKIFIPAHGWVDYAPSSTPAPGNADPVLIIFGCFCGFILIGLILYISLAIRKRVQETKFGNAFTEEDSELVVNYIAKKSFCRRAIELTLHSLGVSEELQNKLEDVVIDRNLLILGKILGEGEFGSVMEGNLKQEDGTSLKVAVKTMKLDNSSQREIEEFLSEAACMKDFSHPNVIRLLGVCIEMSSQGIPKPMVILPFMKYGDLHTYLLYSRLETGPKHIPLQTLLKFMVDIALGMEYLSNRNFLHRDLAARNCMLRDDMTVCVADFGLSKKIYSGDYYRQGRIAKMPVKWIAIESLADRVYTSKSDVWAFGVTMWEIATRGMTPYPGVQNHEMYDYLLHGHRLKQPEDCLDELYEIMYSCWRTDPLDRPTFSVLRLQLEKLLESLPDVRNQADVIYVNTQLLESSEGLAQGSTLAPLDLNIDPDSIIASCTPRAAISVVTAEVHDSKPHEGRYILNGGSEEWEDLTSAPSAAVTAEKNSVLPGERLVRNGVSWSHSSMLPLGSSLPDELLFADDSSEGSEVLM
# [16] = biological target: T3, Tyrosine-protein kinase Mer (Homo sapiens); settings: at 10 µM
# [17] = biological target: Hepatocyte growth factor receptor (Homo sapiens) (UniProt P08581); settings: at 1 µM
# [18] = biological target: Hepatocyte growth factor receptor (Homo sapiens) (UniProt P08581); settings: at 10 µM
# [19] = biological target: MAP kinase-interacting serine/threonine-protein kinase 2 (Homo sapiens) (UniProt Q9HBH9); settings: at 1 µM
# [20] = biological target: MAP kinase-interacting serine/threonine-protein kinase 2 (Homo sapiens) (UniProt Q9HBH9); settings: at 10 µM
# Chain of MAP kinase-interacting serine/threonine-protein kinase 2 (Homo sapiens) (Q9HBH9 whole entry, looked up): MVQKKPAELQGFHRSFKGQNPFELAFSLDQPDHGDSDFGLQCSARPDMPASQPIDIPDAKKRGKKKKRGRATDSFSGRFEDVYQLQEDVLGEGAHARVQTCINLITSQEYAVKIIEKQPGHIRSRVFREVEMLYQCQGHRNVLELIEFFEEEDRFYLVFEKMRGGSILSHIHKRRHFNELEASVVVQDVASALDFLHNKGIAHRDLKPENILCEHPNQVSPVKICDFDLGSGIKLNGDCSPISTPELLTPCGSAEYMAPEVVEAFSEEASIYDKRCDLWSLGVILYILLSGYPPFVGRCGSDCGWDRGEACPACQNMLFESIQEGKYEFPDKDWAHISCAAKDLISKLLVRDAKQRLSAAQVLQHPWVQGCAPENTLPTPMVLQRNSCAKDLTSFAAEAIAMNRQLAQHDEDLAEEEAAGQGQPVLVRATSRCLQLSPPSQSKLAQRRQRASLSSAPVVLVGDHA
# Chain of Hepatocyte growth factor receptor (Homo sapiens) (P08581 whole entry): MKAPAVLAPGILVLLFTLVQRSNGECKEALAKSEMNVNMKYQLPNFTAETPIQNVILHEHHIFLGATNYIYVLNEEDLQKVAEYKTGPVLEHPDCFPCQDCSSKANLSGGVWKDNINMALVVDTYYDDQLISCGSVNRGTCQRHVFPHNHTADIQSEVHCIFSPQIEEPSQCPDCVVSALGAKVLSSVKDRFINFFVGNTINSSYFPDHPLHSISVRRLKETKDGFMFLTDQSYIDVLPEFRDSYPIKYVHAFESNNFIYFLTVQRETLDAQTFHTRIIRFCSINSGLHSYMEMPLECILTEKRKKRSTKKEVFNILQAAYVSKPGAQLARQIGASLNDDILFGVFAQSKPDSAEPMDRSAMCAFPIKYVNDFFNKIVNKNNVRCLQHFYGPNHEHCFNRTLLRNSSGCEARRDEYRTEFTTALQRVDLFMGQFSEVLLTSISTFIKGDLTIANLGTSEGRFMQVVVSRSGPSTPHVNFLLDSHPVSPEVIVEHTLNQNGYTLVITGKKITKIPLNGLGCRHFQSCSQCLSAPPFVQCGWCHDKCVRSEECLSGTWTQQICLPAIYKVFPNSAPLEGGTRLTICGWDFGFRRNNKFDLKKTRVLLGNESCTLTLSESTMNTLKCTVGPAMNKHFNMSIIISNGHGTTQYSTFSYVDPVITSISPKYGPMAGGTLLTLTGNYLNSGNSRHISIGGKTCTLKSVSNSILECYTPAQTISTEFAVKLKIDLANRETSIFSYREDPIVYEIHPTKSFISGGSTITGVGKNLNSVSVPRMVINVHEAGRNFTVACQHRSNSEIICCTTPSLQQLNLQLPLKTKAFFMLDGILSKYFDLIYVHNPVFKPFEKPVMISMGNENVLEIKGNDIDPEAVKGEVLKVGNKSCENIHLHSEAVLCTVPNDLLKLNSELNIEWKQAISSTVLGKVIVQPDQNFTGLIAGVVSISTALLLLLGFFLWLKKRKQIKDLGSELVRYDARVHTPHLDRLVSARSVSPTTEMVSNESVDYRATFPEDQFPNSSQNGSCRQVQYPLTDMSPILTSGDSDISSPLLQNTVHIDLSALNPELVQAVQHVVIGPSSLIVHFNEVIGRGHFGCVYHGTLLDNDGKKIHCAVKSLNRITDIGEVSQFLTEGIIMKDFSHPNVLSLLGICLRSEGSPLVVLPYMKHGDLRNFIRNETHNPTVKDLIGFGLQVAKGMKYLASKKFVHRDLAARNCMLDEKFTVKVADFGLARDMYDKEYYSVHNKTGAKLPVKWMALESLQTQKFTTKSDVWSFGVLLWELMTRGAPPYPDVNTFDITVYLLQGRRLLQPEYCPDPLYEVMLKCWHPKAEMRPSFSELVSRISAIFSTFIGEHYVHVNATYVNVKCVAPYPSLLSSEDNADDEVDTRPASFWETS
# Chain of Serine/threonine-protein kinase MRCK beta (Homo sapiens) (Q9Y5S2 whole entry): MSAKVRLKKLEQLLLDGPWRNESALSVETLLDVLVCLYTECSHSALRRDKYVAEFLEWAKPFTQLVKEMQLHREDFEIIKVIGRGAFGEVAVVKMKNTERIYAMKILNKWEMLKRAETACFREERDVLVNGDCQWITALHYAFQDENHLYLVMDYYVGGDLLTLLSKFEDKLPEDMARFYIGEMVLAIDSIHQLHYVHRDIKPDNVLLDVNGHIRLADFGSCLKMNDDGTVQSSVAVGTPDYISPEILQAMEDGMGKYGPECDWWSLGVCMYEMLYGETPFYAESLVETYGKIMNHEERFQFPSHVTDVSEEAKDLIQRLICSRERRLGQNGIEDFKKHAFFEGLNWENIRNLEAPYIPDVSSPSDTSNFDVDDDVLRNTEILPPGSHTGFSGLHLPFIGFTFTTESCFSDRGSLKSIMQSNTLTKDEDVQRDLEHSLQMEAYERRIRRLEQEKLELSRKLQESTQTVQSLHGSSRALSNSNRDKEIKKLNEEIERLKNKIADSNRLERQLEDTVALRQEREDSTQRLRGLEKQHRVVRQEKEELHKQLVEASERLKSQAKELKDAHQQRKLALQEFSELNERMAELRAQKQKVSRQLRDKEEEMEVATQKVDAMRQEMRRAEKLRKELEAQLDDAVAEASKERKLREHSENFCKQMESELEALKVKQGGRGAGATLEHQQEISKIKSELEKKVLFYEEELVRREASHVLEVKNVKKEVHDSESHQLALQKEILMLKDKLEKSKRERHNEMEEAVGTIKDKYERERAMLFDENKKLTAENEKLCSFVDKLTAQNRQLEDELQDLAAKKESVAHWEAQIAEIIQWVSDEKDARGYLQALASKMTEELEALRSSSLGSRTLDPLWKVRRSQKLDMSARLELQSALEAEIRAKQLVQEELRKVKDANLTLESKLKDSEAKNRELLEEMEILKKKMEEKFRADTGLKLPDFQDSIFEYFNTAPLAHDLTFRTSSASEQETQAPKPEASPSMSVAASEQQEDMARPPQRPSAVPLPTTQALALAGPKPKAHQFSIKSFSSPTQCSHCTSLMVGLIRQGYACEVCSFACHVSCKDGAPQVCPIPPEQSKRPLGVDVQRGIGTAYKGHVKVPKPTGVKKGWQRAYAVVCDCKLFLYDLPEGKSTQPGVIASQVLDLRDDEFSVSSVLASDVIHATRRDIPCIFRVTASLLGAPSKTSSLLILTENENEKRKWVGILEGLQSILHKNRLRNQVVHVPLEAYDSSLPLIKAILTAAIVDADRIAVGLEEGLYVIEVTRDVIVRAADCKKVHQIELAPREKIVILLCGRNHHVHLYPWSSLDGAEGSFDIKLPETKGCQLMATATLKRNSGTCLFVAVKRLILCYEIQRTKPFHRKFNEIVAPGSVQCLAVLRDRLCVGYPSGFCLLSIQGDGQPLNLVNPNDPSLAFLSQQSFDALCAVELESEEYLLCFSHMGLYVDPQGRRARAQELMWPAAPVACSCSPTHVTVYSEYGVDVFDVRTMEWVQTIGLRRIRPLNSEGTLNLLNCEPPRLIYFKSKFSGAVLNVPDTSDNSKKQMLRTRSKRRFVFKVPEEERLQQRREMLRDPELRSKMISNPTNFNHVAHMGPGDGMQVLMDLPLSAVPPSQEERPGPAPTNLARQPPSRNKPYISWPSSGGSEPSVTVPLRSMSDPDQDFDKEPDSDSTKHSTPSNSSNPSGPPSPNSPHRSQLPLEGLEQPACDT
# Chain of Ribosomal protein S6 kinase alpha-4 (Homo sapiens) (O75676 whole entry, looked up): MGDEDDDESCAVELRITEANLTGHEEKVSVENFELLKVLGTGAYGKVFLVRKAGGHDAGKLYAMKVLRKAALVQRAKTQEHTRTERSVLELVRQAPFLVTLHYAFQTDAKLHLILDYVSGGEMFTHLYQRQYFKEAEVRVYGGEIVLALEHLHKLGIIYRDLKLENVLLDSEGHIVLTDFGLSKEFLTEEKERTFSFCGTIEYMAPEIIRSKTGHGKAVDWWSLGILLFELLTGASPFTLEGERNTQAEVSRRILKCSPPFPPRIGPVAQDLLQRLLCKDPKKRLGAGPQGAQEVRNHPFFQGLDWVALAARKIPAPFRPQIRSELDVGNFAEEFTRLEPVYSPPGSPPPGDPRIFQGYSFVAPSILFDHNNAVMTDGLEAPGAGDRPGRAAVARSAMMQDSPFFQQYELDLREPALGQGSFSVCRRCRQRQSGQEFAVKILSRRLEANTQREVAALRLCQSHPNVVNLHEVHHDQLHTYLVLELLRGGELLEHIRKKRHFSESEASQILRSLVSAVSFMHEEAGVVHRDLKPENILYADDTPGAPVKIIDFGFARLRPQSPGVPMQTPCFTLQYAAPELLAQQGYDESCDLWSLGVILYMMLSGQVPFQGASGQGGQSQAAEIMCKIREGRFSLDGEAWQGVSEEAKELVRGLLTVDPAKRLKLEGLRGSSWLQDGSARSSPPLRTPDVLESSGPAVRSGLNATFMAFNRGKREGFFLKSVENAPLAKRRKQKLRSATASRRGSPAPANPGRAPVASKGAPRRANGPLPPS
# Chain of Serine/threonine-protein kinase 24 (Homo sapiens) (Q9Y6E0 whole entry, looked up): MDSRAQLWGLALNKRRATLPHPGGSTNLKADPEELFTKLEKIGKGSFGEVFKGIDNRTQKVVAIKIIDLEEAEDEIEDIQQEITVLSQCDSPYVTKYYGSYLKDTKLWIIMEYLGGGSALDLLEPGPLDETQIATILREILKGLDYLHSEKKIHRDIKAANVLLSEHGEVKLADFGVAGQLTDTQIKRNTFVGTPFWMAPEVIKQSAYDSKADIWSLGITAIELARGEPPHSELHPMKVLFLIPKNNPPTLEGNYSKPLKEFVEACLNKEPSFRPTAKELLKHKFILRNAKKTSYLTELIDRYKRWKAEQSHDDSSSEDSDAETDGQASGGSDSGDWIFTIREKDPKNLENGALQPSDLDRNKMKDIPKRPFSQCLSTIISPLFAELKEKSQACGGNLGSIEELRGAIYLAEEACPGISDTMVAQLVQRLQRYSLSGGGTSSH
SMILES,residual activity [1] [%],residual activity [2] [%],residual activity [3] [%],residual activity [4] [%],residual activity [5] [%],residual activity [6] [%],residual activity [7] [%],residual activity [8] [%],residual activity [9] [%],residual activity [10] [%],residual activity [11] [%],residual activity [12] [%],residual activity [13] [%],residual activity [14] [%],residual activity [15] [%],residual activity [16] [%],residual activity [17] [%],residual activity [18] [%],residual activity [19] [%],residual activity [20] [%]
O=C1c2ccccc2-[n+]2ccc3c([nH]c4ccccc43)c21,90,85,104,110,97,90,106,99,108,94,101,100,71,70,95,97,112,86,55,42
O=C1NC(=O)/C(=C\c2ccc3nccnc3c2)S1,93,53,123,90,89,68,94,69,94,101,96,100,57,55,111,60,98,94,76,28
Cc1ccc(S(=O)(=O)/C=C/C#N)cc1,89,92,111,125,105,99,100,102,79,109,99,95,86,88,101,108,96,123,98,101
CC(C)n1cnc2/c(=N/c3cccc(Cl)c3)nc(NCCO)[nH]c21,85,82,62,50,57,37,61,19,61,58,71,36,62,29,54,10,87,47,95,77
O=C(O)c1ccc2c3c1cccc3c(=O)n1c3ccccc3nc21,93,93,98,93,95,84,97,48,83,72,103,81,97,67,80,28,130,73,67,23
CO[C@H]1[C@@H](OC)C[C@H](C)[C@@H](OC)C2=CC(=O)C=C(NC(=O)/C(C)=C/C=C/[C@H](OC)[C@@H](OC(N)=O)/C(C)=C/[C@@H]1C)C2=O,97,77,115,97,92,104,116,84,101,108,110,102,68,72,105,93,114,82,104,107
O=C1Nc2cc(Br)ccc2/C1=C1/Nc2ccccc2/C1=N\O,83,87,72,78,60,55,93,102,8,-1,10,5,62,70,26,4,118,97,62,77
COc1cc2ncnc(Nc3ccc(O)c(Br)c3)c2cc1OC,91,71,117,108,83,72,95,90,81,55,97,70,54,43,69,16,86,72,10,6
O=C(Nc1cccc(Nc2cc(Nc3cccc(C(F)(F)F)c3)ncn2)c1)C1CC1,86,89,124,107,96,101,102,25,99,87,106,65,69,42,78,74,103,75,39,9
Oc1ccc(-c2nc(-c3ccc(F)cc3)c(-c3ccncc3)[nH]2)cc1,105,92,102,98,77,43,120,110,92,113,108,90,93,77,110,96,117,37,117,94
Oc1ccc(Nc2nc(-c3ccc(Cl)cc3)cs2)cc1,111,129,97,107,109,94,110,97,78,87,101,76,94,102,100,90,138,110,96,80
Cn1cnc2cc3c(Nc4cccc(Br)c4)ncnc3cc21,88,92,107,95,102,102,101,81,97,101,98,92,78,80,79,58,85,68,26,13
Oc1c2ccccc2c2c3c(cccc13)N=N2,90,95,93,69,76,36,90,82,52,21,16,10,57,21,22,9,87,75,43,10
